# Results filed as inconclusive are left out. Calls of active or inactive are those of the source. Unless noted, calls follow the shape of the dose curve; as a rule, active = well fitted curve in the direction sought with a large enough effect in the repeat runs; inconclusive = weak or mixed curves; inactive = no such curve, though single readings can be large; an effect the other way counts as inactive or inconclusive.
# Experiments:
# [1] = molecular target: Cytochrome P450 2C9 (Homo sapiens) (UniProt P11712); assay: Cytochrome P450 family 2 subfamily C member 9 (CYP2C9) small molecule antagonists: luciferase biochemical (cell-free) qHTS assay (AID 1645842); settings: P450-Glo CYP2C9 enzyme assay, luciferin luminescence; series mostly up to 57.4 µM; also: nearly all actives have a fitted effect of over 55% in size; also: potency is read from the fitted curve at half-maximal effect
# Procedure, shortened: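 Luminescence, after 20 min with luciferin detection reagent, reflected CYP2C9 turnover during a 1 h NADPH-driven reaction at 37C. Enzyme-substrate mix contained 0.4% bovine serum albumin and was preincubated with compound 10 min at room temperature.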
# [2] = molecular target: Rap guanine nucleotide exchange factor 3 (Homo sapiens) (UniProt O95398); assay: Confirmatory qHTS for antagonist of cAMP-regulated guanine nucleotide exchange factor 3 (EPAC1) (AID 1645880; active = well fitted curve in the direction sought with a large enough effect; an effect the other way counts as inactive or inconclusive; also: nearly all actives have a fitted effect of over 55% in size; also: potency is read from the fitted curve at half-maximal effect); settings: EPAC1 Rap1B-BODIPY-GDP exchange, fluorescence; series mostly up to 115 µM
# Procedure, shortened: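 Nucleotide exchange uses 100 nM EPAC1, 250 nM RAP1B-BODIPY-GDP and 50 uM GDP, with compounds in a concentration-titration series. After 5 min at room temperature, fluorescence (480 nm ex/540 nm em) is read every 5 min for 30 min. Data are normalized to control ATA and DMSO.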
# [3] = molecular target: Rap guanine nucleotide exchange factor 3 (Homo sapiens) (UniProt O95398); assay: Confirmatory qHTS for agonist of cAMP-regulated guanine nucleotide exchange factor 3 (EPAC1) (AID 1645881; active = well fitted curve in the direction sought with a large enough effect; an effect the other way counts as inactive or inconclusive;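 also: EPAC1 catalysed release of BODIPY-GDP from Rap1B seen as fluorescence loss; nearly all actives have a fitted effect of over 75% in size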); settings: EPAC1 Rap1B BODIPY-GDP exchange fluorescence; series mostly up to 154 µM
# [4] = molecular target: Rap guanine nucleotide exchange factor 4 (Homo sapiens) (UniProt Q8WZA2); assay: Confirmatory qHTS for agonist of cAMP-regulated guanine nucleotide exchange factor 4 (EPAC2) (AID 1645884; active = well fitted curve in the direction sought with a large enough effect; an effect the other way counts as inactive or inconclusive;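 also: nucleotide exchange releases bodipy-GDP from Rap1 and this lowers its fluorescence; nearly all actives have a fitted effect of over 65% in size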); settings: EPAC2 GEF activity, Rap1B-BODIPY-GDP fluorescence; series mostly up to 154 µM
# [5] = molecular target: Rap guanine nucleotide exchange factor 4 (Homo sapiens) (UniProt Q8WZA2); assay: Confirmatory qHTS for antagonist of cAMP-regulated guanine nucleotide exchange factor 4 (EPAC2) (AID 1645885; active = well fitted curve in the direction sought with a large enough effect; an effect the other way counts as inactive or inconclusive; also: nearly all actives have a fitted effect of over 25% in size); settings: EPAC2 Rap1B-BODIPY-GDP exchange fluorescence, biochemical; series mostly up to 12.7 µM
# [6] = molecular target: Rap guanine nucleotide exchange factor 3 (Homo sapiens) (UniProt O95398); assay: Counterscreen qHTS for antagonist of cAMP-regulated guanine nucleotide exchange factor 3 (EPAC1) (AID 1645888; active = well fitted curve in the direction sought with a large enough effect; an effect the other way counts as inactive or inconclusive;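 also: fluorescence loss as bound BODIPY-GDP is released from Rap1B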); settings: Rap1B-BODIPY-GDP nucleotide exchange, fluorescence; series mostly up to 154 µM
# Procedure, shortened: (§1)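 Rap1B–BODIPY-GDP (250 nM) with 50 uM GDP; compounds pin-transferred to 9.74 nM–152 uM final (activator) or from 7.32 nM upwards (inhibitor). Fluorescence Ex/Em 480/540 nm read at 5 and 30 min, then after adding cAMP or buffer, at room temperature.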
# [7] = molecular target: Rap guanine nucleotide exchange factor 3 (Homo sapiens) (UniProt O95398); assay: Counterscreen qHTS for agonist of cAMP-regulated guanine nucleotide exchange factor 3 (EPAC1) (AID 1645889; active = well fitted curve in the direction sought with a large enough effect; an effect the other way counts as inactive or inconclusive; also: nearly all actives have a fitted effect of over 40% in size); settings: EPAC1 Rap1B-BODIPY-GDP exchange, fluorescence; series mostly up to 154 µM
# Procedure, shortened: as §1
# [8] = molecular target: Phospholipid hydroperoxide glutathione peroxidase GPX4 (Homo sapiens) (UniProt P36969); assay: Primary qHTS Assay for Inhibitors of Recombinant Selenoprotein Glutathione Peroxidase 4 (GPX4) (AID 1845192; active = well fitted curve in the direction sought with a large enough effect; an effect the other way counts as inactive or inconclusive; also: nearly all actives have a fitted effect of over 65% in size); settings: recombinant GPX4, GR-coupled NADPH fluorescence, 15 min; series mostly up to 50 µM
# Procedure, shortened: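 GR-coupled assay: recombinant GPX4 preincubated 30 min with compound at room temperature; final 200 nM GPX4, 1 mM GSH, 0.5 mM cumene hydroperoxide, 0.5 mM NADPH, 100 nM GR, 0.01% BSA, pH 7.5 Tris. NADPH fluorescence (340/450 nm) read at 0 and 15 min.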
# [9] = molecular target: Glutathione peroxidase 1 (Homo sapiens) (UniProt P07203); assay: Primary qHTS Assay for Inhibitors of Recombinant Selenoprotein Glutathione Peroxidase 1 (GPX1) (AID 1845191; active = well fitted curve in the direction sought with a large enough effect; an effect the other way counts as inactive or inconclusive; also: nearly all actives have a fitted effect of over 65% in size); settings: recombinant GPX1, GR-coupled NADPH fluorescence, 15 min; series mostly up to 48.8 µM
# Procedure, shortened: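 GR-coupled assay: compounds preincubated 30 min at room temperature with GPX1, then reaction started with CHP; final 10 nM GPX1, 1 mM GSH, 0.5 mM CHP, 0.5 mM NADPH, 100 nM GR, 0.01% BSA, pH 7.5 Tris buffer. NADPH fluorescence (340/450 nm) read at 0 and 15 min.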
# Cytochrome P450 2C9 (Homo sapiens), sequence (P11712 whole entry, looked up): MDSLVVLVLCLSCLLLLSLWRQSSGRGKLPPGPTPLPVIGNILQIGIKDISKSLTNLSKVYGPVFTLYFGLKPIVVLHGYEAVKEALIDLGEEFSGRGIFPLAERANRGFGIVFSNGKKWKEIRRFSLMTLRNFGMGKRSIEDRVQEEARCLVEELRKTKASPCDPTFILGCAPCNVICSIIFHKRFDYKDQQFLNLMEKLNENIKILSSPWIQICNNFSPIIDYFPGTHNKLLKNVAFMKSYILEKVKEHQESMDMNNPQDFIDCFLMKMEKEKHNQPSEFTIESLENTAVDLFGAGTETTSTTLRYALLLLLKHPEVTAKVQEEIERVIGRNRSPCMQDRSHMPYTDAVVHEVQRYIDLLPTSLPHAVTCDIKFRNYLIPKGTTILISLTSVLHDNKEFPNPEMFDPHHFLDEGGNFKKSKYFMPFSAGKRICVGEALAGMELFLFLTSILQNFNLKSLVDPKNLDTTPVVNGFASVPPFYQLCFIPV
# Rap guanine nucleotide exchange factor 3 (Homo sapiens), sequence (O95398 whole entry, looked up): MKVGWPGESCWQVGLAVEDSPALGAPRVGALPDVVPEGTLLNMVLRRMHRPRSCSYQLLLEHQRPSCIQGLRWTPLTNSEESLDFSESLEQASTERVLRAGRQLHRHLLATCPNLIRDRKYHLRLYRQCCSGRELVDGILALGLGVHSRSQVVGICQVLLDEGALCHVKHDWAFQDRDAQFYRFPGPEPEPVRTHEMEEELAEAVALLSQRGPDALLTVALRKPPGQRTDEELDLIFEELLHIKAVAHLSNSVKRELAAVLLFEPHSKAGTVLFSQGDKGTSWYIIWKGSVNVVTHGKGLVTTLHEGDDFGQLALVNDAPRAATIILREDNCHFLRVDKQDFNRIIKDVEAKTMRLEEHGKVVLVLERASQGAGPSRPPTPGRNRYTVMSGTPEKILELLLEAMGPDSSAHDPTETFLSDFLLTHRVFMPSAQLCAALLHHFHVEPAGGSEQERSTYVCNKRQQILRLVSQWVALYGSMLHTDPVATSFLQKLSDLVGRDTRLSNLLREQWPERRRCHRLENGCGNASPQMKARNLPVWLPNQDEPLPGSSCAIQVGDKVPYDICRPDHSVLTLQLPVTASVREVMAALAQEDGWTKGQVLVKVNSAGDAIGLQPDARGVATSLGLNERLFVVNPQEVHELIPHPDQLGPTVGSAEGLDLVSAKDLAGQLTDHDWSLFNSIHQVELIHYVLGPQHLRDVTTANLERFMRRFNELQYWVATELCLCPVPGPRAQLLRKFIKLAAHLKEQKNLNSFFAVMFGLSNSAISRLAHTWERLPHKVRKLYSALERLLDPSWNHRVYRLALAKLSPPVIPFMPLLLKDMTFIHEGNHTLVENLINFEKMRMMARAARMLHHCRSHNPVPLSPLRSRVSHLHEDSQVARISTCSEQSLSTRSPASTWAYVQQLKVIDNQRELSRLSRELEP
# Phospholipid hydroperoxide glutathione peroxidase GPX4 (Homo sapiens), sequence (P36969 whole entry, looked up): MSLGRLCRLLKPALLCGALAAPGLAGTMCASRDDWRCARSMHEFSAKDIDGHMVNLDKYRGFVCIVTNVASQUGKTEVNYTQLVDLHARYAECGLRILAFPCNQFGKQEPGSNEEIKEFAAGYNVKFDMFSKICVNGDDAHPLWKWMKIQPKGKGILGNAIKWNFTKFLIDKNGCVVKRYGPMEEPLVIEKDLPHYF
# Rap guanine nucleotide exchange factor 4 (Homo sapiens), sequence (Q8WZA2 whole entry, looked up): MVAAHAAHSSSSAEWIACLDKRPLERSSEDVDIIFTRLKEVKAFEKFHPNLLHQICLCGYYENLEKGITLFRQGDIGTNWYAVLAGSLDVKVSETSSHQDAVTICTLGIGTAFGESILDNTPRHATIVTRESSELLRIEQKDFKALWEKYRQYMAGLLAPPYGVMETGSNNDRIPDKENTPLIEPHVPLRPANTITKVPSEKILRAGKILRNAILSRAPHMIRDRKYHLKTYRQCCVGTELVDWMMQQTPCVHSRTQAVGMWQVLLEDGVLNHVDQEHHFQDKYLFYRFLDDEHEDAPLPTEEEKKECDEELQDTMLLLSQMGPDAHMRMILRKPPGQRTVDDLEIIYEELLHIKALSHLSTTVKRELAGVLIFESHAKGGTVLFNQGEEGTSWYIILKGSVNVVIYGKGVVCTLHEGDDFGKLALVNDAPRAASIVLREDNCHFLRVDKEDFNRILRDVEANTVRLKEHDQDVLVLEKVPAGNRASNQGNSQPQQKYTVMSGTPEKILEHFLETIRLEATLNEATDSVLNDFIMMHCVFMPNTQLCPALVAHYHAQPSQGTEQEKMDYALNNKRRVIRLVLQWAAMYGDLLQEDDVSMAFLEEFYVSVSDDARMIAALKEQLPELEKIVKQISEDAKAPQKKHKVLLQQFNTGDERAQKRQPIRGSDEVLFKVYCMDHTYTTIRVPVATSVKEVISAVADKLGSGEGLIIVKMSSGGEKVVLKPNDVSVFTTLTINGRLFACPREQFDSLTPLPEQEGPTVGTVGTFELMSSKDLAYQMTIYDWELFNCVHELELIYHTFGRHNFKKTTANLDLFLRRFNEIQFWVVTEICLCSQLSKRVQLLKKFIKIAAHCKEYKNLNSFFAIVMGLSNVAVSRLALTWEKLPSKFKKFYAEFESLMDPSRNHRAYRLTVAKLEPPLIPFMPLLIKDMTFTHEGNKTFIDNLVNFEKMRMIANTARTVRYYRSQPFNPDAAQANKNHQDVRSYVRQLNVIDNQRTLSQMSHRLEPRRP
# Glutathione peroxidase 1 (Homo sapiens), sequence (P07203 whole entry, looked up): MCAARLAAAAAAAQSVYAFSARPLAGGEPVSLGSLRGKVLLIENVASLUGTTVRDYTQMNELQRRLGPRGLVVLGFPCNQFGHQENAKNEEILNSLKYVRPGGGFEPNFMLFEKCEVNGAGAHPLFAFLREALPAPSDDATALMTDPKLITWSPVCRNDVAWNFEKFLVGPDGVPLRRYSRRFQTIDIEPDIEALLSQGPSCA
structure (smiles),measurement,setting,value
CCC(Sc1nc2nccnc2c(=O)n1Cc1ccc(C)cc1)C(=O)NC1CCCCC1 (stereo not drawn),Potency,[1],9.52 µM (active)
COC(=O)C1=C(c2ccccc2)c2ccccc2S(=O)(=O)N1CC(=O)Nc1ccccc1Cl,Potency,[1],4.77 µM (active)
CN(C)[S+](=O)([O-])c1ccc([S+](=O)([O-])N(Cc2ccccc2)Cc2ccccn2)cc1,Potency,[1],5.35 µM (active)
COc1ccccc1NC(=O)CSc1nc(-c2ccc(C(C)(C)C)cc2)c(C#N)c(=O)[nH]1,Potency,[1],0.756 µM (active)
same,Potency,[2],67.5 µM (active)
same,Potency,[3],inactive
same,Potency,[4],inactive
same,outcome,[5],inactive [at 12.7 µM]
same,Potency,[6],inactive
same,Potency,[7],inactive
CCOC(C(=O)N(C)CCN(C)CCc1ccccc1)(c1ccccc1)c1ccccc1,Potency,[1],6.01 µM (active)
CCOC(=O)c1nnc(NC(=O)C2=C(C)NC(Nc3nc4ccccc4o3)=NC2c2ccccc2Cl)s1 (stereo not drawn),Potency,[1],16.9 µM (active)
COc1ccccc1NC(=O)Cn1c(=O)n(Cc2nc(-c3ccccc3)no2)c(=O)c2ccccc21,Potency,[1],2.39 µM (active)
COc1ccc(Cn2c(SCc3ccc(C(=O)NC4CCCC4)cc3)nc3ccncc32)cc1,Potency,[1],0.674 µM (active)
Oc1cccc(C(Nc2ccccn2)c2ccc3cccnc3c2O)c1Cl (stereo not drawn),Potency,[1],10.7 µM (active)
same,Potency,[2],inactive
same,Potency,[3],inactive
same,Potency,[4],inactive
same,Potency,[5],inactive
same,Potency,[6],inactive
COc1cc(C(=O)NC(c2ccc(Cl)cc2)c2cc(Cl)c3cccnc3c2O)cc(OC)c1OC (stereo not drawn),Potency,[1],10.7 µM (active)
COc1ccc(Cn2c(SCC(=O)N3CCN(c4ccc(F)cc4)CC3)nc3ccccc32)cc1,Potency,[1],1.69 µM (active)
CCN(CC)C(=O)[C@]1(c2ccccc2)C[C@H]1CN,Potency,[1],inactive
same,Potency,[8],inactive
CCCCCCCCC=CCCCCCCCC(=O)NCCOC(=O)CC(C(=O)O)S(=O)(=O)O (stereo not drawn),Potency,[1],8.49 µM (active)
same,Potency,[8],inactive
COc1ccc2c(c1)CCc1sc(NC(=O)c3cccc(Br)c3)nc1-2,Potency,[1],5.35 µM (active)
CC1=C(C(=O)Nc2cc(C(=O)O)ccn2)C(c2ccc(F)cc2Cl)N=C(Nc2nc3ccc(F)cc3o2)N1 (stereo not drawn),Potency,[1],23.9 µM (active)
COc1ccc(CCNc2nc(SCc3ccccc3Cl)nc3ccccc23)cc1OC,Potency,[1],0.19 µM (active)
Cc1ccc(/C=C2\C(=O)C3(C)CCC2C3(C)C)cc1 (stereo not drawn),Potency,[1],8.49 µM (active)
same,Potency,[9],inactive
same,Potency,[8],inactive
COc1ccc(-c2cn3cccnc3n2)cc1NC(=O)c1cc(C)cc(C)c1,Potency,[1],4.77 µM (active)

# From PubChem BioAssay (NCATS)
